Shiga toxin inh: Shiga toxin inhibition. Vero cells, Shiga toxin protein synthesis inhibition reporter. inhibition, % at 38.7 µM. actives 9.2% (n = 290,000); in the data active = inhibition mostly above about 28%, no sharp cut-off; inactive = mostly below about 43%; note: 0% is about no effect
HCMV antiviral: blocks human cytomegalovirus replication; HFF cells, HCMV-luciferase reporter, 72 h; active compounds read low; activity change, negative = inhibition, % at 57.5 µM; actives 4.5% (n = 410,000); AID 1259415; in the data active = activity change below about -60%; inconclusive = no clear call, values can overlap the other calls; inactive = above about -39%; note: % is set by controls: 0 for no effect and ±100 for the full control effect
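Inhibition of viral replication was scored as loss of reporter luminescence in HFFs infected with HCMV-luciferase (MOI 1 PFU/cell) for 72 h; compounds tested at 2 doses, normalized to buffer and Salinomycin controls.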
Pf growth 96h: P. falciparum growth inhibition at 96 hour, primary screen for plastid delayed-death inhibitors; actives 6.9% (n = 320,000); Potency, µM (top dose mostly 28.7 µM), for inactives: at the highest dose activity change, negative = inhibition, actives largely listed as inhibitors; AID 504834; P. falciparum luciferase reporter growth, 96 h; note: potency is the fitted concentration of half-maximal effect; % is set by controls: 0 for no effect and ±100 for the full control effect
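P. falciparum expressing integrated firefly luciferase grown in erythrocytes (2% hematocrit, 0.05% parasitemia final) with compounds for 96 hours at 37 C, 5% CO2. Growth inhibition read as loss of luminescence after adding luciferase detection reagent.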
Pf growth 48h: inhibits P. falciparum growth in the first generation, 48 h | actives 5.9% (n = 310,000) | AID 504832 | P. falciparum luciferase growth in erythrocytes, 48 h | Potency, µM (top dose mostly 28.7 µM), inactives show at the highest dose activity change, negative = inhibition, usual class: inhibitors; note: potency is the fitted concentration of half-maximal effect; % is set by controls: 0 for no effect and ±100 for the full control effect
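Erythrocytes infected with P. falciparum carrying an integrated firefly luciferase reporter (2% hematocrit, 0.1% parasitemia final) were exposed to compounds in RPMI 1640 with 0.5% Albumax at 37 C, 5% CO2. Growth inhibition was scored as reduced luminescence.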
CHX counter: counter-screen hit for Shiga toxin inhibitors, cycloheximide; cell reporter, cycloheximide protein synthesis inhibition counterscreen; max response, %; actives 12% (n = 300,000); AID 2314; in the data active = max response mostly above about 13%, no sharp cut-off; inactive = mostly below about 14%; note: read at 38.3 µM for the half of the compounds with a filed dose; 0% is about no effect
Numbers without * were called inactive; ! = a repeat was not active. An excerpt weighted towards active compounds, which were near 20% of everything screened. Unless noted, calls come from the whole dose curve; as a rule, active = well fitted inhibition curve with a large enough effect; inconclusive = small, poorly fitted or top-dose-only effect, or another doubt; inactive = no such curve, though single readings can be large or run the other way.

Screening CCOc1ccc2oc(C(=O)OCC(=O)NC3CCCCC3)c(C)c2c1 returned HCMV antiviral -14.9, Pf growth 96h 0.4% and Pf growth 48h 1.1%.
COC(=O)C1=C(C)NC(C)=C(C(=O)OCC(C)C)C1c1ccccc1[N+](=O)[O-] (stereo unspecified) was read as HCMV antiviral inconclusive, Pf growth 96h 2.39µM* and Pf growth 48h 7.57µM*.
COCC(=O)Nc1nc(-c2ccccc2)c(C)s1 was read as Shiga toxin inh 26.2, HCMV antiviral -6.1, Pf growth 48h 30.7% and CHX counter -1.1.
For CCN(CC)CCCN(Cc1cc2cc3c(cc2[nH]c1=O)OCCO3)C(=O)Nc1ccc(F)cc1 the results were Shiga toxin inh 78.4*, HCMV antiviral 6.8, Pf growth 96h inconclusive, Pf growth 48h inconclusive and CHX counter 14.0*.
Screening CCOc1cccc(C2C(C(=O)c3ccco3)=C(O)C(=O)N2Cc2ccncc2)c1 (stereo unspecified) returned Shiga toxin inh 12.2, HCMV antiviral 9.9, Pf growth 96h 2.62µM*, Pf growth 48h 5.1% and CHX counter 16.9*.
O=C(NCc1cccs1)C1CC(c2ccc(Cl)cc2)=NO1 (stereo unspecified) was read as Shiga toxin inh 54.1, HCMV antiviral -4.2, Pf growth 96h 30.5%, Pf growth 48h 26.3% and CHX counter 12.6*.
For Cc1ccccc1-n1c(SCc2c(C)noc2C)nnc1-c1c[nH]c2ccccc12 the results were Shiga toxin inh -4.2, HCMV antiviral 25.2, Pf growth 96h 14.7µM*, Pf growth 48h inconclusive and CHX counter -5.4.
For Cc1ccc(S(=O)(=O)NCCC(=O)OCC(=O)NCCc2ccccc2)cc1C the results were HCMV antiviral -25.3, Pf growth 96h 10.8% and Pf growth 48h 8.5%.
CCC(C)C(=O)OC1CCC=C2C=CC(C)C(CCC3CC(O)CC(=O)O3)[C@@H]21 (stereo partly specified) was read as Pf growth 96h 1.3% and Pf growth 48h -1.6%.
CCN(CC)CCNC(=O)c1sc2nc3n(c(=O)c2c1C)CCCCC3 was read as HCMV antiviral -9.5.
For COc1cc(/C=C/C(=O)C2C(=O)C=C(C)OC2=O)cc(OC)c1O (stereo unspecified) the results were Shiga toxin inh 12.9, HCMV antiviral -90.2*, Pf growth 96h 8.0%, Pf growth 48h inconclusive and CHX counter -3.4.
O=[N+]([O-])c1cccnc1Oc1ccc(F)cc1F was read as Shiga toxin inh 1.4, HCMV antiviral 46.6, Pf growth 96h inconclusive, Pf growth 48h inconclusive and CHX counter 0.7.
`CCOC(=O)c1sc(=NC(=O)c2ccc(OC(C)C)cc2)n(C)c1C` gave Shiga toxin inh -8.3, HCMV antiviral -26.0, Pf growth 96h 0.0%, Pf growth 48h 0.3% and CHX counter -6.0.
Screening O=C(Cn1ncc2c3ccccc3n(Cc3ccccc3F)c2c1=O)N1CCC2(CC1)OCCO2 returned Shiga toxin inh -20.0, HCMV antiviral 7.7, Pf growth 96h 16.5%, Pf growth 48h -14.1% and CHX counter -2.3.
Screening COc1ccc(-c2cc(C(=O)N3CCN(C(=O)c4ccccc4F)CC3)[nH]n2)cc1 returned Shiga toxin inh -11.7, HCMV antiviral 0.5, Pf growth 96h inconclusive, Pf growth 48h inconclusive and CHX counter 2.5.
For CCOc1ccc(-n2ccn(CC(=O)NCCc3ccccc3)c(=O)c2=O)cc1 the results were HCMV antiviral -29.3, Pf growth 96h 1.3% and Pf growth 48h 0.0%.
Screening COc1ccc(NC(=O)C2CCN(c3cnccn3)CC2)cc1Cl returned Shiga toxin inh -13.7, HCMV antiviral -60.2*!, Pf growth 96h 59.4%, Pf growth 48h -3.7% and CHX counter 1.1.
For N#CC(C#N)=Cc1cc2ccccc2nc1N1CCCCC1 the results were Shiga toxin inh 40.8*, HCMV antiviral 27.1, Pf growth 96h -9.5%, Pf growth 48h -29.1% and CHX counter 41.8*.
For c1ccc2cc(CN3CCOCC3)ccc2c1 the results were Shiga toxin inh 8.4, HCMV antiviral 24.4, Pf growth 96h 7.3%, Pf growth 48h 5.4% and CHX counter 2.5.
Screening COc1ccc(OCC(=O)NCC2(N3CCN(C)CC3)CCCCC2)cc1 returned HCMV antiviral 24.4.
For NC(=O)C1=C(c2ccccc2)c2ccccc2C1=O the results were HCMV antiviral -7.9.
Screening O=C(Nc1cnc2ccccc2c1)C1COc2ccccc2O1 (stereo unspecified) returned Shiga toxin inh 80.3*, HCMV antiviral 54.8, Pf growth 96h 82.5%, Pf growth 48h 21.3% and CHX counter 30.5*.
Cc1ccccc1C(=O)N1CCCN(C(=O)c2ccccc2C)CC1 was read as Shiga toxin inh -15.4, HCMV antiviral 49.4, Pf growth 96h inconclusive, Pf growth 48h 8.3% and CHX counter -1.1.
CC[C@@H](C(=O)[C@@H](C)[C@@H](O)[C@H](C)CCc1ccc(C)c(O)c1C(=O)O)C1O[C@](CC)(C2CC[C@](O)(CC)[C@H](C)O2)C[C@@H]1C (stereo partly specified) was read as Shiga toxin inh 15.1 and CHX counter -2.1.
For O=C(c1cc(C2CC2)nc2ccccc12)N1N=C(C(F)F)CC1(O)C(F)F (stereo unspecified) the results were Shiga toxin inh -10.1, HCMV antiviral -14.5, Pf growth 96h inconclusive, Pf growth 48h -6.1% and CHX counter -0.4.
Screening Cc1cccc(OCCn2ccnc2)c1 returned Shiga toxin inh -6.7, HCMV antiviral 7.9, Pf growth 96h 0.0%, Pf growth 48h -13.8% and CHX counter -4.3.
O=C(Nc1ccncc1)c1ccc(Cl)c(S(=O)(=O)N2CCc3ccccc32)c1 was read as HCMV antiviral -68.6*, Pf growth 96h 3.7µM* and Pf growth 48h 3.29µM*.
CNC(=O)NC(=O)C(C)OC(=O)CCCSc1nc2ccccc2s1 (stereo unspecified) was read as Shiga toxin inh -8.1, HCMV antiviral -32.9, Pf growth 96h -10.1%, Pf growth 48h -7.3% and CHX counter -3.7.
`COc1ccc(OCCN2CCN(C(=O)c3ccc(OC)cc3)CC2)cc1` gave Shiga toxin inh -7.8, HCMV antiviral -89.7*, Pf growth 96h 18.6%, Pf growth 48h -4.0% and CHX counter -6.2.
`CN(Cc1ccccc1)c1cc(Cl)nc(N)n1` gave Shiga toxin inh 2.2, HCMV antiviral 63.2, Pf growth 96h 19.0%, Pf growth 48h -4.6% and CHX counter 8.4.
Screening Cc1cccc(C(=O)Nc2cccc3c2CCCC3)c1 returned Shiga toxin inh 35.8, HCMV antiviral -101.5*, Pf growth 96h 54.1%, Pf growth 48h 2.0% and CHX counter 10.7.
`c1ccc(-c2ccncc2)cc1` gave HCMV antiviral -21.7.
`O=Cc1cn(-c2ccccc2)nc1-c1ccc(F)cc1` gave Shiga toxin inh 16.1, HCMV antiviral -3.1, Pf growth 96h inconclusive, Pf growth 48h 30.2% and CHX counter active.
Screening Cc1ccc(NC(=O)CSc2n[nH]c(-c3ccco3)n2)cc1 returned Shiga toxin inh 45.4, HCMV antiviral 31.5, Pf growth 96h 5.0%, Pf growth 48h 11.4% and CHX counter 28.5*.
For C[C@]12CCCCC3=CC(=O)C=C[C@@]31OC(=O)CC2 the results were HCMV antiviral -17.0.
`CCCCCCn1c(=O)c(C(=O)Nc2cnccn2)c(O)c2ccccc21` gave Shiga toxin inh -9.1, HCMV antiviral -38.0, Pf growth 96h inconclusive, Pf growth 48h 2.62µM* and CHX counter 0.1.
Cc1cc(C)n(-c2nc(NCC3CCCO3)c3c4c(sc3n2)COC(C)(C)C4)n1 (stereo unspecified) was read as Shiga toxin inh 46.1, HCMV antiviral -29.2, Pf growth 96h 2.33µM* and CHX counter 27.5*.

Bioassay records: PubChem, National Center for Advancing Translational Sciences (NCATS)
